Laboratory results taken from PubChem BioAssay.
Calls of active or inactive are those of the source. Unless noted, how the calls were made is not given here.

Assays:
[1] = compounds binding Alexa647 anti-His antibody – biochemical, small-molecule microarray, 635 nm fluorescence, artefact control for SMM control protein annotation, primary screen (AID 1128); settings: higher = more signal;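 further: score merges feature fluorescence with signal-to-noise for each printed compound spot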
[2] = tested on: Human papillomavirus type 1a E7 protein (residues 1-88); experiment: HPV1a E7 small-molecule binders, primary screen, biochemical, small-molecule microarray, residues 1-88, 635 nm (AID 1129); settings: small-molecule microarray binding, fluorescence 635 nm; higher = more signal
[3] = target: Focal adhesion kinase 1 (Homo sapiens) (UniProt Q05397); experiment: PTK2 protein binding on printed compound slides – biochemical, small-molecule microarray, 635/667 nm fluorescence, BSA, DTT, primary screen (AID 1130); settings: 635 nm fluorescence, higher = more signal;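 further: composite of spot emission at 667 nm and signal to noise over triplicate slides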
[4] = tested on: Fibrinogen (Alexa647-labelled); experiment: Alexa647-fibrinogen binding to printed small molecules – biochemical, small-molecule microarray, 635/667 nm fluorescence, artefact control for SMM control-protein annotation, profiling panel (AID 1131); settings: fibrinogen-A647 binding fluorescence, higher = more signal;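 further: z-score merges 667 nm fluorescence with per-spot signal-to-noise over triplicate slides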
[5] = target: Follistatin (Homo sapiens) (UniProt P19883); experiment: FST protein binding to printed compounds – biochemical, small-molecule microarray, 635/667 nm fluorescence, primary screen (AID 1132); settings: 635 nm fluorescence, higher = more signal
[6] = target: Fibroblast growth factor 2 (Homo sapiens) (UniProt P09038); experiment: basic fibroblast growth factor binding to printed compounds – biochemical, small-molecule microarray, 635/667 nm fluorescence, primary screen (AID 1133); settings: FGF2, fluorescence 635/667, higher = more signal
[7] = JC-1 mitochondrial potential readout, lung cancer cells – cell-based, A549, JC-1 fluorescence, basal, 24 h, 100 nL, profiling panel (AID 1138); settings: higher = more signal;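 further: A549 lung adenocarcinoma cells under basal conditions with no added stimulus; test concentration not given here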
Lefty1 = Lefty1 protein binding to printed compounds – biochemical, small-molecule microarray, 635/667 nm fluorescence, primary screen (AID 1139); settings: fluorescence 635/667, higher = more signal
[8] = tested on: wheat germ agglutinin (Triticum aestivum), Alexa647-labelled; experiment: Alexa647-WGA lectin binding to printed small molecules – biochemical, small-molecule microarray, 635/667 nm fluorescence, artefact control for SMM control-protein annotation, profiling panel (AID 1140); settings: WGA-A647 binding, 635 nm fluorescence, higher = more signal;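 further: score merges 667 nm feature emission with signal to noise over triplicate slides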
[9] = target: Luciferin 4-monooxygenase (Photinus pyralis) (UniProt P08659); experiment: inhibition of purified Photinus pyralis luciferase – biochemical, luminescence, purified enzyme, 2006 set, primary screen (AID 1141); settings: purified firefly luciferase, SteadyGlo luminescence, 30 min; higher = more signal, called active from +8 up or from −8 down;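 further: cell-free assay with purified firefly luciferase at 100 ng per well in PBS; test concentration not given here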
[10] = tested on: Wnt5a (protein binding on small-molecule microarray); experiment: small molecules binding Wnt5a protein – biophysical, small-molecule microarray, 635/667 nm fluorescence, primary screen (AID 1142); settings: 635 nm fluorescence, higher = more signal;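 further: fluorescence read at 667 nm with signal to noise per printed feature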
[11] = ATP-based viability of Huh7 replicon cells – cell-based, CellTiter-Glo luminescence, basal, 48 h, cytotoxicity control for HCV replication inhibitor project, primary screen (AID 1143); settings: higher = more signal, called active from +8 up or from −8 down;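 further: Huh7 hepatoma cells carrying a hepatitis C replication reporter with no stimulus; test concentration not given here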
[12] = Pseudomonas biofilm growth suppression – PAO1 strain, BacTiter-Glo luminescence, LB-PBS, primary screen (AID 1144); settings: P. aeruginosa PAO1 biofilm, 12 h, higher = more signal
[13] = basal CRE-LacZ reporter activity in PC12 – cell-based, unstimulated, primary screen (AID 1145); settings: no forskolin, luminescence, 4.5 h, higher = more signal, called active from +8 up or from −8 down
[14] = forskolin-driven CRE-LacZ activity in PC12 – cell-based, CRE-LacZ reporter, forskolin-stimulated, primary screen (AID 1146); settings: luminescence, 4.5 h, higher = more signal, called active from +8 up or from −8 down;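 further: PC12 cells with 6xCRE LacZ reporter stimulated by forskolin 10 µM; beta-galactosidase reporter signal reflecting CREB driven transcription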
[15] = target: Streptavidin (Streptomyces avidinii) (UniProt P22629); experiment: compounds binding control protein streptavidin – biophysical, small-molecule microarray, 635/667 nm fluorescence, artefact control for SMM compound annotation, primary screen (AID 1147); settings: higher = more signal;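 further: signal reflects streptavidin binding to arrayed compounds as a control protein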
[16] = probe aInhba binding on compound microarray – biochemical, small-molecule microarray, 635/667 nm fluorescence, primary screen (AID 1148); settings: higher = more signal;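 further: score merges 667nm spot fluorescence with signal-to-noise for antibody binding to printed compounds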
Torsin-1A (Homo sapiens) [17] = target: Torsin-1A (Homo sapiens) (UniProt O14656); experiment: TOR1A wild-type binding on microarray – cell lysate, small-molecule microarray, lysate, 635/667 nm, primary screen (AID 1149); settings: COS7 hTOR1A-WT lysate, 635 nm fluorescence, higher = more signal
Torsin-1A (Homo sapiens) [18] = target: Torsin-1A (Homo sapiens) (UniProt O14656); experiment: torsin A mutant lysate binding on microarrays – cell lysate, small-molecule microarray, COS7 lysate, 635/667 nm fluorescence, primary screen (AID 1150); settings: COS7 hTOR1A mutant lysate, 635 nm fluorescence, higher = more signal;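 further: score pools 667 nm emission and signal to noise measuring lysate protein binding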
[19] = tested on: Sonic hedgehog protein (Shh); experiment: Sonic hedgehog microarray binding compounds – biochemical, small-molecule microarray, 635/667 nm fluorescence, primary screen (AID 1151); settings: 635 nm fluorescence, higher = more signal;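 further: Shh protein binding to compounds spotted on small-molecule microarray slides; score combines spot fluorescence intensity with signal-to-noise across triplicate slides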

Sequence of Follistatin (Homo sapiens) (P19883 whole entry, looked up): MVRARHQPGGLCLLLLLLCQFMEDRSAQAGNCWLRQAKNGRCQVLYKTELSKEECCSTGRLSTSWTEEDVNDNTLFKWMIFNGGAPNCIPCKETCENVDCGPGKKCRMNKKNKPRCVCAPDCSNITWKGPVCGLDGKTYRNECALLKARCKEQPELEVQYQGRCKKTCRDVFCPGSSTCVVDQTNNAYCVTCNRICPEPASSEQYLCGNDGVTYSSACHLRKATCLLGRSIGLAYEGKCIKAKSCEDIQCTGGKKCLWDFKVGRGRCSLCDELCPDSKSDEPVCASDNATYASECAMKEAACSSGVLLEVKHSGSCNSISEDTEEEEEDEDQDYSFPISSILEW
Sequence of Streptavidin (Streptomyces avidinii) (P22629 whole entry, looked up): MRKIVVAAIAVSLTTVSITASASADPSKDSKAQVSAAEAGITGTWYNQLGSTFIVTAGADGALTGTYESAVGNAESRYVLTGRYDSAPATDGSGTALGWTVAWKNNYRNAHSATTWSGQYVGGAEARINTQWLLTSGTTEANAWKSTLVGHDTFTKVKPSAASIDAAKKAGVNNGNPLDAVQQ
Sequence of Fibroblast growth factor 2 (Homo sapiens) (P09038 whole entry, looked up): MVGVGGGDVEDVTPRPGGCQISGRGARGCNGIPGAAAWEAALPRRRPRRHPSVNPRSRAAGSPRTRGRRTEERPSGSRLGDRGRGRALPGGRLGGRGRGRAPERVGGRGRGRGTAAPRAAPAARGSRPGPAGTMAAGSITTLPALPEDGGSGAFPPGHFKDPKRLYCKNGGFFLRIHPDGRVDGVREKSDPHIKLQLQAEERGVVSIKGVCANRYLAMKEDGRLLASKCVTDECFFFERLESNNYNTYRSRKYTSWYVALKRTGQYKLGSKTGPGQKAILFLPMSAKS
Sequence of Torsin-1A (Homo sapiens) (O14656 whole entry, looked up): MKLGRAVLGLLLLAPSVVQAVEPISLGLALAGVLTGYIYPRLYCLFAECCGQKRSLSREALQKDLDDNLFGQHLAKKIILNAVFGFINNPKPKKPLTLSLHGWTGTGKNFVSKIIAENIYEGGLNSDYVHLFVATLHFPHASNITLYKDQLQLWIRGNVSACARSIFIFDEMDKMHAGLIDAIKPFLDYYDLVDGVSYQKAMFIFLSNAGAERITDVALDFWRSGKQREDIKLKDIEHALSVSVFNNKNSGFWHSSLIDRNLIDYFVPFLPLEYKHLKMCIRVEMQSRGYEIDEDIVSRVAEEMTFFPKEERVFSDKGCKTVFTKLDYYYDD
Sequence of Luciferin 4-monooxygenase (Photinus pyralis) (P08659 whole entry, looked up): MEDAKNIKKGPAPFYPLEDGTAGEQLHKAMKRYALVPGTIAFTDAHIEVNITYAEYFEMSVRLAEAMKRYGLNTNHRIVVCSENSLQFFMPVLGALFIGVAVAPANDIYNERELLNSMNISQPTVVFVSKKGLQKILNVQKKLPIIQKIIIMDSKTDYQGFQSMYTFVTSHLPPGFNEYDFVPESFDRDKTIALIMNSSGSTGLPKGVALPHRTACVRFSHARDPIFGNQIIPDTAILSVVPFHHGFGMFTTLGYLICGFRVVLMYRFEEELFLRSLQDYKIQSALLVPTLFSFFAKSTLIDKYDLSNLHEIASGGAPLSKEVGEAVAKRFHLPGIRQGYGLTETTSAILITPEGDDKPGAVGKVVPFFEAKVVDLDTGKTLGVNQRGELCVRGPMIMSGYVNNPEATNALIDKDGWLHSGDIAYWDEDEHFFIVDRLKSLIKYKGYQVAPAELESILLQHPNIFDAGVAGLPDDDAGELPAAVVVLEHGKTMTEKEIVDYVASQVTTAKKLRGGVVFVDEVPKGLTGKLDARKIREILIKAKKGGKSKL
Sequence of Focal adhesion kinase 1 (Homo sapiens) (Q05397 whole entry, looked up): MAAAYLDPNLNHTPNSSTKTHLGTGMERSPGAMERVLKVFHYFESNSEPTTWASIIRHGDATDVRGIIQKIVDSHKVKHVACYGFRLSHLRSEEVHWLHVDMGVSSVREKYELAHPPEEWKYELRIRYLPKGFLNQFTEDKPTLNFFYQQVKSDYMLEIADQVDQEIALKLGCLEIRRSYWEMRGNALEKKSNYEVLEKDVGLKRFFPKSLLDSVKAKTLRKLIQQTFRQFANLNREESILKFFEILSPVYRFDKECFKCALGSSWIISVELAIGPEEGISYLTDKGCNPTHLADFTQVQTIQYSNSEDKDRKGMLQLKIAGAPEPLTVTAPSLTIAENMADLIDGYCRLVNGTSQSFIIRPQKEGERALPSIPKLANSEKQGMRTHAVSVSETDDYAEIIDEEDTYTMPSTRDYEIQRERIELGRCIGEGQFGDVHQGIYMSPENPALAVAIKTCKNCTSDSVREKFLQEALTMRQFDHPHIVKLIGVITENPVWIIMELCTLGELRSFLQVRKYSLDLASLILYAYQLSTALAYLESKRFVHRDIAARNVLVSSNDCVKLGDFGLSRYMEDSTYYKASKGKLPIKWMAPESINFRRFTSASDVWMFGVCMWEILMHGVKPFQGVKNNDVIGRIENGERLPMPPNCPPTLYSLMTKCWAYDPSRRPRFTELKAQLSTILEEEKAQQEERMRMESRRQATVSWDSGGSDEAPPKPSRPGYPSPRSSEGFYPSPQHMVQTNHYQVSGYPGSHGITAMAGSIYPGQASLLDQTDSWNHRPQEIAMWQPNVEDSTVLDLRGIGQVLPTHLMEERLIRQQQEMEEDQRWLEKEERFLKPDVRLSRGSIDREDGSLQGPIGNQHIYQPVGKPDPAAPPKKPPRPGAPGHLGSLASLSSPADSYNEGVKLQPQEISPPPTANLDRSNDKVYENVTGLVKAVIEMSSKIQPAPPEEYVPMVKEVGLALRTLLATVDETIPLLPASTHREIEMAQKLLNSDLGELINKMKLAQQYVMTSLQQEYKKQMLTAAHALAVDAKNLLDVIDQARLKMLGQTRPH

Structure (SMILES) | composite z-score [1] | composite z-score [2] | composite z-score [3] | composite z-score [4] | composite z-score [5] | composite z-score [6] | z-score [7] | composite z-score (Lefty1) | composite z-score [8] | z-score [9] | composite z-score [10] | z-score [11] | z-score [12] | z-score [13] | z-score [14] | composite z-score [15] | composite z-score [16] | composite z-score (Torsin-1A (Homo sapiens) [17]) | composite z-score (Torsin-1A (Homo sapiens) [18]) | composite z-score [19]
CC(=O)n1cc(C(O)C2C=CC3C(=O)N(c4ccccc4)C(=O)C3N2Nc2ccc(C#N)cc2)c2ccccc21 (stereo not given) | 1.56 | 1.26 | 0.519 | 0.893 | 0.12 | -0.856 | 0.0139 | -0.233 | 1.38 | -0.985 (inactive) | 0.523 | 0.853 (inactive) | -0.935 (inactive) | -0.512 (inactive) | 0.1 (inactive) | 0.846 | 0.11 | -0.467 | 0.522 | -0.38
C=C(C(=O)CC[C@@H](OC(C)=O)c1ccc(OCCO)cc1)C(C)C | 0.521 | 0.0161 | 0.019 | 0.933 | 0.627 | 1.29 | -0.316 | -0.12 | 0.0487 | -1.08 (inactive) | 0.177 | 0.118 (inactive) | -0.73 (inactive) | 1.68 (inactive) | 1.05 (inactive) | -0.41 | -0.148 | 0.698 | 1.02 | 0.0191
C=CCC(OC(C)=O)[C@@H]1[C@@H](N(Cc2ccc(-c3cccc(C(F)(F)F)c3)o2)C(=O)c2ccc(C)cc2)c2cc(OCCCO)ccc2N1C(=O)c1ccc2ccccc2n1 (stereo not given in full) | -0.614 | -0.369 | -0.223 | 0.33 | 0.839 | 0.131 | 0.61 | 0.727 | 0.717 | -1.25 (inactive) | 0.0861 | 0.0775 (inactive) | -0.293 (inactive) | 0.395 (inactive) | -0.0797 (inactive) | 0.256 | -0.151 | -0.138 | 0.114 | 0.978
COc1ccc([Si](C)(C)[C@@H]2[C@@H](CCn3cc([C@H](O)c4ccccc4)nn3)O[C@]3(C(=O)N(C)c4ccccc43)[C@H]2C)cc1 | 0.214 | 0.991 | 0.227 | -0.892 | 0.0274 | 0.283 | -0.0374 | 0.57 | 0.0783 | 0.431 (inactive) | 0.0302 | -3.85 (inactive) | 0.317 (inactive) | 1.72 (inactive) | -1.26 (inactive) | -0.0794 | -0.0465 | -0.507 | -0.0593 | -0.103
COCCOC(=O)N1C(=O)[C@@]2(c3cc(C#CCCO)ccc31)[C@H](C(=O)NC[C@H](O)c1ccccc1)[C@H]1C(=O)O[C@H](c3ccccc3)[C@H](c3ccccc3)N1[C@@H]2c1ccc(OCCO)cc1 | 0.714 | 1.18 | 1 | 0.951 | 1.28 | 1.24 | -1.27 | 1.42 | 0.246 | -1.09 (inactive) | 0.041 | -3.14 (inactive) | -1.71 (inactive) | -1.97 (inactive) | -1.18 (inactive) | 0.738 | 0.0444 | 0.269 | 0.126 | 1.85
